# Screening data from PubChem BioAssay.
# PI4K2A inh – blocks human PI4K2A kinase activity; Q9BTU6; purified PI4K2A, ADP-Glo luminescence, 1 h; hits give low values; AID 1346378; activity change, negative = inhibition, % at 76.9 µM; hit rate 0.13% among 420,000; in the data active means activity change below about -50%; inconclusive means mostly about -30% to -49%;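 further: -100% = wells without enzyme as full effect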
# Target sequence (Q9BTU6 whole entry, looked up): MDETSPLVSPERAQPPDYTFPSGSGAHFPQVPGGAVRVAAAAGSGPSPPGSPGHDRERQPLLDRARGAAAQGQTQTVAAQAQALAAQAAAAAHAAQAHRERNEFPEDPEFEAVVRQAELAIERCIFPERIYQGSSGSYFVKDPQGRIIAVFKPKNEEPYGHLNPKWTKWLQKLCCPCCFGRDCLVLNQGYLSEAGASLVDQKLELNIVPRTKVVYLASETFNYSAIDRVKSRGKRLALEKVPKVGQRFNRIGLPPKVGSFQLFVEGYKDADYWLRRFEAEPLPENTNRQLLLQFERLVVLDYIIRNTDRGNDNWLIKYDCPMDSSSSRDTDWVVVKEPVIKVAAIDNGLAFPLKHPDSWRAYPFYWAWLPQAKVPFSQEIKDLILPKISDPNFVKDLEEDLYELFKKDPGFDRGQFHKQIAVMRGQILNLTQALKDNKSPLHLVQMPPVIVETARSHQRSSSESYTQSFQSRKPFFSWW
#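 Compounds are screened against recombinant PI4K2A using PI as substrate and ATP, the latter dispensed at 300 microM. Reactions run one hour at ambient temperature before ADP-Glo detection; full inhibition defined by wells lacking enzyme.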
# KB-V1 MDR tox – KB-V1 MDR subline cytotoxicity. hit rate 3.4% among 400,000. KB-V1 MDR cells viability, CellTiter-Glo, 72 h. Potency, µM (top dose mostly 46.1 µM), actives largely listed as cytotoxic; further: potency means the concentration at half of the fitted maximal effect; nearly all actives have a fitted effect of over 60% in size
#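 Cells of the MDR subline KB-V1 are plated, dosed with compound at multiple concentrations, and incubated 72 h at 37 degrees C; CellTiter-Glo is then added and luminescence read after 10 min.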
# KB-3-1 tox – kills parental KB-3-1 adenocarcinoma cells. KB-3-1 viability, CellTiter-Glo ATP luminescence, 72 h. AID 1347075. Potency, µM (series often up to 46.1 µM), hits mostly cytotoxic. hit rate 1.4% among 400,000; further: potency means the concentration at half of the fitted maximal effect; nearly all actives have a fitted effect of over 60% in size
#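 Parental KB-3-1 adenocarcinoma cells in phenol-red-free DMEM with 10% FBS were pin-treated with compounds at several concentrations, incubated 72 h at 37 °C, and viability read by CellTiter-Glo luminescence; concentration-effect curves were fitted after normalization.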
# Giardia kill – Giardia lamblia killing; Giardia lamblia trophozoite viability; activity change, % at 7.66 µM, hits read low; hit rate 0.15% among 340,000; AID 540267; in the data active means activity change below about -80%; inconclusive means between about -30% and that limit;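 further: parasites exposed to compound for two days anaerobically before the ATP read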
#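 Trophozoite viability was measured as ATP-dependent luminescence, read 15-30 min after reagent addition. Before that, parasites at 100 cells/well were exposed to compounds for 48 h, anaerobically, at 37 deg C.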
# A549 tox – kills or reduces viability of A549 cells in Nrf2 counter-screen; hit rate 0.16% among 390,000; Potency, µM (highest dose often 46 µM), for the others: top-dose activity change, negative = cytotoxicity, most hits filed as inhibitors; A549 ARE-Fluc cells, CellTiter-Fluor viability, 18-24 h; AID 504648; further: potency means the concentration at half of the fitted maximal effect
#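 A549 ARE_Fluc cells in 5% FBS OPTI-MEM were exposed to compounds in concentration-response for 18-24 h at 37 deg C. Viability was read by CellTiter-Fluor fluorescence (Ex 405/Em 525) after 30 min, before the luciferase read.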
# Nrf2 block – Nrf2 pathway inhibition; A549 ARE-Fluc reporter, luciferase luminescence, 18-24 h; Potency, µM (highest dose often 46 µM), for the others: at the top dose activity change, negative = inhibition, usual class: inhibitors; hit rate 2.1% among 360,000; further: potency means the concentration at half of the fitted maximal effect; nearly all actives have a fitted effect of over 60% in size
#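 A549 ARE_Fluc cells, 5000/well, 5% FBS OPTI-MEM; compounds in dose-response, 18-24 h at 37 °C/5% CO2; CellTiter-Fluor viability read (Ex 405/Em 525), then BugLite luciferase luminescence = Nrf2 activity.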
# * marks the source's active call; other numbers are inactive results; i = inactive; ? = inconclusive; / = no result given; [ ] = dose if it differs, or a comment. Most compounds without a hit are left out; they make up all but 5.7% or so of the library. Unless noted, the call rests on the fitted dose curve; in most records, active means well fitted curve in the direction sought with a large enough effect; inconclusive means small, poorly fitted or top-dose-only effect, or another doubt; inactive means no such curve, though single readings can be large; an effect the other way counts as inactive or inconclusive. Unless noted, on the % scale 0 is the no-effect control and ±100 the full control effect.
SMILES,PI4K2A inh,KB-V1 MDR tox,KB-3-1 tox,Giardia kill,A549 tox,Nrf2 block
COc1cc(/C=C(\C#N)c2nc3ccccc3s2)ccc1OCC(=O)Nc1ccccc1,6.4,9.2µM*,?,8.8,-9.1%,-6.5%
C=CCOc1ccc(CN(C)c2ccc(S(=O)(=O)N3CCN(C)CC3)cc2[N+](=O)[O-])cc1,1.4,8.2µM*,?,2.5,1.8%,-10.8%
O=c1[nH]c2cc3ccccc3cc2nc1-c1nnnn1C1CCCC1,-3.7,i,5.8µM*,/,/,/
Cc1ccc2nc(-c3ccc4c(c3)OCCO4)cn2c1,-10.8,?,3.66µM*,?,-5.0%,?
O=C(C[n+]1ccc(/C=C/c2ccccc2)cc1)c1ccc2c(c1)OCCO2,4.7,?,11.6µM*,-2.5,-8.0%,4.4%
O=C(Nc1ccc(S(=O)(=O)Nc2ncccn2)cc1)C1COc2ccccc2O1 (configuration not stated),2.3,i,i,-10.8,1.2%,?
CCC(=O)N1CCc2cc(S(=O)(=O)NCCC(=O)N3CCN(c4ccccc4)CC3)ccc21,-4.8,i,i,-18.5,-0.1%,-9.1%
O=C(NCC1CCCCC1)C1CCN(C(=O)NC2CCCCC2)CC1,1.0,16.4µM*,i,1.0,3.3%,7.9%
Cc1ccccc1NC(=O)N(C)[C@H]1C[C@H]2c3[nH]c4c(-c5ccc6c(c5)OCO6)cccc4c3CCN2C[C@H]1[C@H](C)O,-2.4,/,/,/,/,/
O=c1[nH]c(/C=C/c2ccc(Br)cc2)nc2ccccc12,-3.0,i,i,?,1.3%,14.9%
CC(=O)/C=C\c1cn(-c2ncc(C(F)(F)F)cc2Cl)c2ccccc12,7.2,?,20.6µM*,-1.8,4.3%,/
C[C@H](NC(=O)c1nc[nH]c1C(=O)N[C@@H](CCCCNC(=O)OC(C)(C)C)C(=O)OC(C)(C)C)c1ccccc1,-0.3,20.6µM*,?,-26.3,-16.8%,?
Cn1cc(C2=C(c3cn(CCCSC(=N)N)c4ccccc34)C(=O)NC2=O)c2ccccc21,/,?,4.11µM*,/,/,/
C[C@H](NC(=O)OC(C)(C)C)c1nnc(SCc2ccc(Cl)cc2Cl)o1,-4.4,18.4µM*,?,/,1.4%,?
COC(=O)[C@]12C[C@H](CC(=O)N3CCN(C(=O)C4CC4)CC3)C(=O)N(Cc3ccc4c(c3)OCO4)C1=C[C@H](C(C)C)O[C@@H]2C1CC1,-4.7,/,/,/,/,/
Cc1c(F)c(N2CCNC(C)C2)cc2c1c(=O)c(C(=O)O)cn2C1CC1 (configuration not stated),-1.9,/,/,/,/,/
CCOC(=O)[C@@]12CCC3=C1N(CCC3)C(=O)[C@H](CC(=O)N1CCCCC1)C2,-1.6,/,/,/,/,/
COc1ccc(Cl)cc1NC(=O)N1CCC(CN2CCc3ccccc3C2)CC1,10.5,/,/,/,-0.8%,-26.1%
O=C(O)CCc1nc(-c2ccccc2)no1,-3.9,i,i,-9.0,-9.6%,-4.4%
COc1ccc(CN2CCN(c3ccc(F)cc3)CC2)c(OC)c1OC,-5.2,8.2µM*,?,-9.4,-2.7%,-29.2%
CCc1n[nH]c(=S)n1/N=C/c1c(C)nn(-c2ccccc2)c1Cl,1.7,1.3µM*,?,3.1,-0.5%,1.6%
Cc1ccc(NS(=O)(=O)c2cc3c(cc2Cl)CCC(=O)N3)cc1Cl,/,i,i,/,9.0%,-0.2%
Cc1cc(C)n2nc(SCc3nnc(SCc4ccccc4Cl)s3)nc2n1,-0.2,i,i,-5.3,-5.5%,12.2%
CCCN(CC1CC1)C(=O)CSc1ncnc2sc(C)c(C)c12,12.3,i,i,9.4,-1.2%,?
O=C(CNC(=O)C1CCCCC1)OCC(=O)c1ccc(-c2ccccc2)cc1,/,i,i,-2.2,-2.0%,8.0%
SMILES,PI4K2A inh,KB-V1 MDR tox,KB-3-1 tox,Giardia kill,A549 tox,Nrf2 block
Cc1ccc(NS(=O)(=O)c2cccc(C(=O)Nc3cccnc3)c2)c(C)c1,-22.2,i,?,-7.4,-8.8%,8.2µM*
COc1cccc(N2CCN(c3ncnc4c3[nH]c3ccc(F)cc34)CC2C)c1 (configuration not stated),-3.3,?,?,19.9,18.4µM*,6.51µM*
COc1ccc(C2Nc3ccccc3C(=O)N2Cc2cccnc2)cc1COc1c(C)cccc1C (configuration not stated),-6.4,/,/,/,/,/
Cc1ccc(S(=O)(=O)c2cc3ccccc3oc2=Nc2ccc3c(c2)OCCO3)cc1,3.2,10.3µM*,i,0.5,0.4%,-19.5%
COC(=O)c1ccsc1NC(=O)CSc1nnnn1-c1ccccc1SC,0.1,?,i,-4.0,-19.7%,20.6µM*
Clc1ccc(CNc2ccc(CNc3ncn[nH]3)cc2)cc1,-1.2,18.4µM*,?,-7.7,-2.5%,-20.5%
CS(=O)(=O)Nc1ccccc1C(=O)Nc1cc(Cl)cc(Cl)c1,0.3,i,i,4.9,-23.8%,13µM*
CCOC(=O)/C(C#N)=N/Nc1c(C)n(C)n(-c2ccccc2)c1=O,-0.7,i,i,-3.4,-29.2%,?
Cc1ccc(S(=O)(=O)C=CS(=O)(=O)c2ccc(C)cc2)cc1,-2.6,i,?,/,/,/
Cc1cc(N2CCC(C)CC2)nc2ccccc12,-2.2,/,/,/,/,/
O=C(Nc1c(-c2ccccc2)nc2ncccn12)c1ccccc1,-1.2,/,/,/,/,/
Cc1cccc(Nc2nc(-c3cccs3)cs2)n1,-16.0,i,i,-11.2,-0.3%,?
Oc1ccccc1N1CCN(C(=S)NCCc2ccccc2)CC1,4.7,14.6µM*,?,-5.8,-1.6%,4.0%
O=C(CSc1nc2ccccc2c(=O)[nH]1)c1ccc(O)cc1O,7.4,i,i,19.5,3.4%,?
CSCCC(NS(=O)(=O)c1ccc(Cl)cc1)C(=O)OCc1cccc(Cl)c1 (configuration not stated),-3.7,?,i,5.5,12.7%,7.1%
COc1cc(C(=O)NCC(c2ccco2)N2CCCC2)ccc1OCc1ccc(Cl)cc1Cl (configuration not stated),-3.6,?,i,4.3,?,?
CCN(C(=O)COc1nc(C)cc(C)c1C#N)c1ccccc1,-0.9,?,i,2.6,2.2%,-0.1%
CCOc1ccc(S(=O)(=O)N2CCN(C(=O)c3cc([N+](=O)[O-])ccc3N3CCOCC3)CC2)cc1,-0.9,i,i,-3.8,-14.9%,-10.3%
COC(=O)c1[nH]c2ccc(F)cc2c1NS(=O)(=O)c1ccc(F)c(C)c1,3.0,16.4µM*,?,-4.4,-4.0%,-27.8%
COc1ccc(CNC(=O)O[C@H]2CC[C@@]34CCCN3C(=O)CCC[C@H]4C2)cc1,2.0,/,/,/,/,/
COc1ccc(C(=O)c2cn[nH]c2-c2cc(C)ccc2O)cc1,2.2,i,i,18.8,-3.0%,4.3%
CCCC(=O)Oc1c(Sc2ccc(Cl)cc2)c(C)nn1-c1ccccc1,-11.1,/,/,/,2.3%,-5.2%[9.27 µM]
O=C(Nc1ccc(F)c(Cl)c1)c1cc(C2CCCCN2C(=O)c2cccs2)on1 (configuration not stated),3.4,i,23.1µM*,/,/,/
CCCCCCCCN1C(=O)[C@@H](CC(=O)N2CCCC2)C[C@@]2(C(=O)OC)C1=C[C@H](C(C)C)O[C@@H]2C1CC1,-5.4,/,/,/,/,/
O=C(CN1CCOCC1)Nc1c2c(nc3ccccc13)N(Cc1ccccc1)CC2,21.6,i,i,0.8,-6.3%,-4.3%
